Assay [1] can be described thus: reducers of endogenous Her2 protein level, primary screen, SKBR3 breast tumor cells, AlphaScreen, ATP viability (AID 461;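 active = Her2 level under about 52% in both replicate screens, with viability over 70% of control, limit read from the data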;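 for Her2 level: lower value means less Her2 protein in the cells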;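 for viability: percent of carrier control wells set as 100% viability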). Particulars: 18-24 h, measured here: SKBR3 viability, ATP luminescence, at 10 µM.
Assay [2] has as its target Receptor tyrosine-protein kinase erbB-2 (Homo sapiens) (UniProt P04626). The description is as above. Particulars: 18-24 h, at 10 µM, stronger effect = lower value.
The nature of assay [3]: SK-BR-3 cell growth inhibitors, pilot screen, 24 h, human (AID 572;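 active = viability at or below 10% of carrier control in both of two separate runs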;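 note: compound exposure lasted between 18 and 24 h rather than exactly 24 h; 100% = carrier-treated control wells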). Particulars: SK-BR-3 viability, CellTiter-Glo luminescence, at 10 µM, stronger effect = lower value.
Assay [4] is described as follows: HUVEC growth inhibition – cell-based, human, primary screen (AID 575;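 active = viability at or below 30% in both replicate assays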;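 note: 100% = median of untreated cell wells with 0.1% DMSO on each plate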). Particulars: HUVEC proliferation, CellTiter-Glo luminescence, 72 h; at 10 µM; stronger effect = lower value.
Assay [5] in a line: growth inhibitors of H69AR lung tumor, primary screen, human, duplicate replicates (AID 580;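 active = viability at or under a set limit in both replicates, limit being median viability minus 3 SD, cut at about 48% in these data, passing the limit was not always enough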;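 note: 100% = mean luminescence of untreated wells and 0% = no signal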). Particulars: H69AR lung tumor cells viability, ATP luminescence, 72 h; at 10 µM; stronger effect = lower value.
Assay [6] in a line: reversal of MRP1-mediated doxorubicin resistance, pilot screen, H69AR cells, doxorubicin co-treatment (AID 601;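 active = viability loss from added drug above about 55%, and viability with drug at most 40%, in both replicates, limit read from the data, passing the limit was not always enough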). Particulars: CellTiter-Glo, 72 h, at 10 µM; for differential viability (reversal): stronger effect = higher value.
Assay [7] in a line: 384-well plate pilot, post-Golgi transport modulator project, inhibition of yeast transport mutant growth (AID 636; in the data active = inhibition above about 31%). Particulars: absorbance 615 nm, about 18 h, stronger effect = higher value.
The nature of assay [8]: growth suppression of yeast trafficking mutant, preliminary HTS, modulators of trafficking downstream of Golgi apparatus project, 1536-format plate, OD 615 nm (AID 637; in the data active = inhibition above about 30%). Particulars: yeast transport mutant growth, absorbance 615 nm, 18 h; stronger effect = higher value.
Assay [9] in a line: OD615 S. cerevisiae growth inhibition, permissive medium, pilot counter-assay, permissive growth control for S. cerevisiae lifespan shortening project (AID 705). Particulars: OD615, 24 h, at 10 µM, stronger effect = higher value.
A short description of assay [10]: Restrictive medium S. cerevisiae growth inhibition, OD615, pilot screen of yeast lifespan reduction project, restrictive growth control (AID 706;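 active = growth inhibition above a set limit, 3 SD over mean compound inhibition, in both replicates, cut at about 43% in these data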;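 note: modified DeaD lifespan yeast strain shifted to restrictive glucose medium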). Particulars: OD615, 48 h, at 10 µM, stronger effect = higher value.
Assay [11] can be described thus: viability gain of MRP-1-high H69AR cells under doxorubicin, pilot screen, MRP-1 activator project, CellTiter-Glo, duplicate (AID 807;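 active = viability increase at or above a cutoff of the median across tested compounds plus 3 SD, cut at about 8.5% in these data, passing the limit was not always enough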;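 note: compound pretreatment 18-22 h then 72 h combined with doxorubicin; 0% = doxorubicin alone and 100% = vehicle without doxorubicin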). Particulars: H69AR viability with doxorubicin, CellTiter-Glo luminescence; at 10 µM; stronger effect = higher value.
Assay [12] can be described thus: growth suppression of beta-catenin knockout HCT116, pilot screen, human colon tumor cells (AID 823;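 active = cell viability at or below a set limit in both duplicate runs, the limit being the all-compound median minus 4 SD, cut at about 23% in these data, passing the limit was not always enough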;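 note: 0% = wells killed by 20 µM Hyamine and 100% = untreated DMSO cell wells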). Particulars: CellTiter-Glo, 60 h, at 10 µM, stronger effect = lower value.
Assay [13] can be described thus: inhibitors of the yeast RAM network, pilot screen, dse1pr::URA3 reporter, 5-FOA selection (AID 869;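 active = inhibition over a set limit, the all-compound mean plus 3 SD, in both replicate runs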;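 note: 0% = DMSO wells with no growth and 100% = 10 µM 1-NA-PP1 with full growth; RAM network block rescues cells from 5-FOA so hits raise OD615 growth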). Particulars: S. cerevisiae dse1pr::URA3 5-FOA growth, OD615, 2 d; at 10 µM; stronger effect = higher value; strain carries analog-sensitive mutant Cbk1 kinase.
Assay [14] is described as follows: RAM signaling pathway blockade in yeast – S. cerevisiae, Pdr1DBD-CYC8 efflux-inhibited sensitized strain, primary screen (AID 1298;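 active = RAM network inhibition above 8.4% in each of two replicates, 3 SD over the compound average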;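 note: 0% = DMSO untreated cells without growth and 100% = 10 µM 1-NA-PP1 full growth; higher means more yeast growth rescued from 5-FOA killing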). Particulars: S. cerevisiae cbk1-as DSE1-URA3 strain, 5-FOA growth OD615, 2 d; at 50 µM; stronger effect = higher value.
A short description of assay [15]: growth suppression of PTEN-deleted HCT116, pilot screen, cell-based, HCT116 clonal line, CellTiter-Glo (AID 824;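 active = viability at or below 27.92% in each of two runs, the all-compound median minus 4 SD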;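 note: 0% = 20 µM Hyamine control and 100% = vehicle cell control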). Particulars: 60 h, at 10 µM, stronger effect = lower value.
[16] abbreviates: H69AR cells + 2 uM doxorubicin, measured here: viability with 2 uM doxorubicin, stronger effect = lower value.
Where [17] appears, read: H69AR cells, compound alone cytotoxicity.

Data on ten compounds can be found in PubChem BioAssay.

Records with an inconclusive call do not appear. Calls of active or inactive are those of the source.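 Rule for the calls, unless noted: active = growth inhibition above 25% in both replicates, a cutoff set 3 SD above the mean; inconclusive = above 25% in only one replicate; inactive = the rest.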

Chain of Receptor tyrosine-protein kinase erbB-2 (Homo sapiens) (P04626 whole entry, looked up): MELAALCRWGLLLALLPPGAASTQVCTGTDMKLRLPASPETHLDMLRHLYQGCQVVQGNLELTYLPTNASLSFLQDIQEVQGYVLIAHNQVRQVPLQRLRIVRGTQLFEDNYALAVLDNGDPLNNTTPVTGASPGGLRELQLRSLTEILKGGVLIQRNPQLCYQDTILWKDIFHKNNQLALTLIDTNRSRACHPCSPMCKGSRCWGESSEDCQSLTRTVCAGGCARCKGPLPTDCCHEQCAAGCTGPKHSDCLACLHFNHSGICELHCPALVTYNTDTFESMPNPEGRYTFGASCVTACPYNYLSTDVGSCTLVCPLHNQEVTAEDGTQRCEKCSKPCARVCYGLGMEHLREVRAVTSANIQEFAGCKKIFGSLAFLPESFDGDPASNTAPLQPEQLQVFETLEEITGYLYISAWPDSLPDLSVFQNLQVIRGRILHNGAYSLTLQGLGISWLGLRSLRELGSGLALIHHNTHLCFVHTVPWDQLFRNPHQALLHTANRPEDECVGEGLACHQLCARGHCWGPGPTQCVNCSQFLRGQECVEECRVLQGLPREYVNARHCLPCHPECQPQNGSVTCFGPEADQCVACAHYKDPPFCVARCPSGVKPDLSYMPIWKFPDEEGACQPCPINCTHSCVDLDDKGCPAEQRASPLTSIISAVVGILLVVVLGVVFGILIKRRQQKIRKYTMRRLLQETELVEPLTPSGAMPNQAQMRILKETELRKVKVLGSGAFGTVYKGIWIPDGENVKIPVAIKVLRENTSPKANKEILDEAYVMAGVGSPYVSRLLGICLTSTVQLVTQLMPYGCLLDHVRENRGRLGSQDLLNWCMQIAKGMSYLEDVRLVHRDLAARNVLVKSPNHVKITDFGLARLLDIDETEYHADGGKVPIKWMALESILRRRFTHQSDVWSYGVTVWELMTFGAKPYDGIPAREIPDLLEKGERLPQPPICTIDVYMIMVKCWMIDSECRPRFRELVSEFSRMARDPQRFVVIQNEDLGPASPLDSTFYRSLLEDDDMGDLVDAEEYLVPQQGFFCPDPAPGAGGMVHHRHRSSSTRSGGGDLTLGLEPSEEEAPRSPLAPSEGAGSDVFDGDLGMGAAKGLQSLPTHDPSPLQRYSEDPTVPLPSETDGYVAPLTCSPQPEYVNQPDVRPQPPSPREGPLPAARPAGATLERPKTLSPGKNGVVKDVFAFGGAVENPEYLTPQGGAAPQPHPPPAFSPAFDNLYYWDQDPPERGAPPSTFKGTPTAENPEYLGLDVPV

On to `CNC(=O)C1C2C=CC3(O2)C1C(=O)N(C1CC1)C3C(=O)NCc1ccc(OC)cc1` (stereo not given), for which the viability was 99.5% in assay [1]; 99.5% (inactive) in [3]; 91.9% (inactive) in assay [4]; 91.5% (inactive) in assay [5]; 92% in assay [6] (setting [16]); 91.5% in assay [6] (setting [17]). Moreover, the viability in assay [12] was 96.3% (inactive). Besides, the Her2 level in assay [2] was 84% (inactive). In addition, the differential viability (reversal) in [6] (H69AR cells + 2 uM doxorubicin) was -0.53% (inactive). For the same compound, the values for the inhibition in [7], in assay [8] and in assay [13] were -8.49% (inactive), -0.16% (inactive) and 0.115% (inactive), respectively. Further, the figures for the growth inhibition in assay [9] and in [10] were -12.6% (inactive) and 1.86% (inactive), respectively. Moreover, the viability increase in assay [11] is -1.49% (inactive). Moreover, the RAM network inhibition in assay [14] is 1.1% (inactive).

Turning to `Fc1ccc(-c2ccc(-c3nn4c(-c5ccco5)nnc4s3)o2)cc1`, the viability is 76% in [1]; 76% (inactive) in assay [3]; 77.8% (inactive) in assay [4]; 79.7% (inactive) in [5]; 74.5% in assay [6] (setting [16]); 79.7% in [6] (setting [17]). Moreover, the viability in assay [12] is 97.1% (inactive). In addition, the Her2 level in [2] was 63% (inactive). Moreover, the differential viability (reversal) in assay [6] (H69AR cells + 2 uM doxorubicin) was 5.16% (inactive). Further, the results for the inhibition in assay [7], in assay [8] and in assay [13] were -4.32% (inactive), 4.92% (inactive) and 1.25% (inactive), respectively. The growth inhibition in assay [9] was 2.35% (inactive); in assay [10], 60.4% (active). Besides, the viability increase in assay [11] is -3.88% (inactive). Moreover, the RAM network inhibition in [14] was 2.34% (inactive).

Turning to `C(/CCc1ccccc1)=N\n1cnnc1`, the viability in [1] was 105%; in assay [3], 105% (inactive); in [4], 117% (inactive); in assay [5] it was 99% (inactive); in assay [6] (setting [16]) it was 89.1%; in assay [6] (setting [17]), 99%. In assay [12], the viability is 102% (inactive). Besides, the Her2 level in assay [2] is 94.5% (inactive). In addition, in assay [6] (H69AR cells + 2 uM doxorubicin), the differential viability (reversal) was 9.93% (inactive). The results for the inhibition in [7], in assay [8] and in [13] were -5.07% (inactive), 8.03% (inactive) and 0.44% (inactive), respectively. Also, the figures for the growth inhibition in [9] and in assay [10] were -14.7% (inactive) and 1.89% (inactive), respectively. For the same compound, the viability increase in assay [11] was -1.24% (inactive). In assay [14], the RAM network inhibition is 5.92% (inactive).

In the case of `Cc1ccc(-n2c3c(cc(C(=O)O)c2=O)C(=O)CC(C)(C)C3)cc1`, the viability in assay [1] is 98%; in assay [3], 98% (inactive); in [4] it was 111% (inactive); in assay [5], 87.8% (inactive); in [6] (setting [16]), 90.9%; in assay [6] (setting [17]), 87.8%. Besides, the viability in [15] was 100% (inactive). Moreover, the Her2 level in assay [2] was 82.5% (inactive). In addition, in assay [6] (H69AR cells + 2 uM doxorubicin), the differential viability (reversal) was -3.07% (inactive). The inhibition in assay [7] is -1.84% (inactive); in assay [8] it was 0% (inactive); in assay [13], 0.675% (inactive). In addition, the growth inhibition in [9] is -16.4% (inactive); in assay [10], -5.83% (inactive). Further, in [11], the viability increase is -3.48% (inactive). Moreover, the RAM network inhibition in assay [14] was 4.71% (inactive).

Take `c1nc(NCC2(N3CCOCC3)CCCCC2)c2ccsc2n1`: the viability in assay [1] was 82.5%; in assay [3], 82.5% (inactive); in assay [4], 97.7% (inactive); in assay [5], 98.6% (inactive); in assay [6] (setting [16]), 99.2%; in assay [6] (setting [17]), 98.6%. For the same compound, in assay [12], the viability is 78.8% (inactive). In addition, the Her2 level in [2] was 93% (inactive). Further, in assay [6] (H69AR cells + 2 uM doxorubicin), the differential viability (reversal) is -0.545% (inactive). Further, the results for the inhibition in assay [7], in assay [8] and in assay [13] were -5.27% (inactive), -2.54% (inactive) and 1.14% (inactive), respectively. The growth inhibition in assay [9] is -25.4% (inactive); in assay [10] it was 3.08% (inactive). The viability increase in assay [11] is -3.33% (inactive). Further, the RAM network inhibition in assay [14] was 8.05% (inactive).

Consider `Cc1ccc(C(C(=O)NC2CCCCC2)N2CCOCC2)cc1` (stereo not given), for which the viability in assay [1] is 95%; in assay [3], 95% (inactive); in assay [4] it was 106% (inactive); in [5], 95.8% (inactive); in [6] (setting [16]), 91.7%; in assay [6] (setting [17]), 95.8%. The viability in assay [15] is 89.3% (inactive). Also, the Her2 level in assay [2] is 100% (inactive). Moreover, the differential viability (reversal) in assay [6] (H69AR cells + 2 uM doxorubicin) was 4.12% (inactive). Also, the inhibition was -5.89% (inactive) in assay [7], -4.13% (inactive) in assay [8] and 1.07% (inactive) in assay [13]. Moreover, the growth inhibition is -9.79% (inactive) in assay [9] and -10.3% (inactive) in assay [10]. The viability increase in assay [11] is -2% (inactive). Besides, the RAM network inhibition in assay [14] was 7.79% (inactive).

`COc1ccc(N(C)C(=O)CCS(=O)(=O)c2cccc3nonc23)cc1`: the viability was 96.5% in assay [1]; 96.5% (inactive) in assay [3]; 94.9% (inactive) in [4]; 104% (inactive) in [5]; 89.6% in assay [6] (setting [16]); 104% in [6] (setting [17]). The viability in [15] was 89.6% (inactive). Moreover, the Her2 level in [2] was 85% (inactive). In addition, in [6] (H69AR cells + 2 uM doxorubicin), the differential viability (reversal) is 14.5% (inactive). The inhibition was -9.86% (inactive) in assay [7], -0.95% (inactive) in [8] and 1.3% (inactive) in assay [13]. For the same compound, the growth inhibition in assay [9] was -9.93% (inactive); in assay [10], -8.78% (inactive). Besides, the viability increase in [11] is -3.05% (inactive). For the same compound, in assay [14], the RAM network inhibition is 4.67% (inactive).

In the case of `CCOc1ccc(NC(=O)CSc2nccn2C)cc1`, the viability in [1] was 103%; in assay [3], 103% (inactive); in assay [4], 82.7% (inactive); in assay [5] it was 99.7% (inactive); in [6] (setting [16]), 93%; in [6] (setting [17]) it was 99.7%. Also, the viability in assay [12] was 106% (inactive). For the same compound, the Her2 level in assay [2] was 85.5% (inactive). Also, in assay [6] (H69AR cells + 2 uM doxorubicin), the differential viability (reversal) is 6.7% (inactive). The inhibition in assay [7] is -4.34% (inactive); in assay [8] it was 0.83% (inactive); in assay [13], 2.29% (inactive). In addition, the growth inhibition in [9] is -14.8% (inactive); in [10], -9.37% (inactive). Also, the viability increase in assay [11] is -1.79% (inactive). The RAM network inhibition in assay [14] was 7.99% (inactive).

For `CCOC(=O)c1cc2c(=O)n3ccccc3nc2n(CCCOC)c1=NC(=O)C(C)(C)C`, the viability in assay [1] is 91%; in [3] it was 91% (inactive); in assay [4], 105% (inactive); in [5], 83.7% (inactive); in assay [6] (setting [16]), 60.6%; in [6] (setting [17]) it was 83.7%. Moreover, the viability in assay [15] is 91.4% (inactive). The Her2 level in assay [2] was 92% (inactive). The differential viability (reversal) in assay [6] (H69AR cells + 2 uM doxorubicin) was 23.1% (inactive). For the same compound, the inhibition in assay [7] is -7.4% (inactive); in [8], -3.17% (inactive); in assay [13] it was 2.98% (inactive). The growth inhibition in assay [9] was -11% (inactive); in assay [10], 7.96% (inactive). The viability increase in [11] is -2.09% (inactive). In [14], the RAM network inhibition is 2.11% (inactive).

`Clc1ss/c(=N\c2ccccn2)c1Cl`: the viability in [1] is 100%; in assay [3] it was 100% (inactive); in assay [4] it was 77.8% (inactive); in assay [5], 76.6% (inactive); in assay [6] (setting [16]), 72.3%; in assay [6] (setting [17]), 76.6%. In addition, the viability in assay [15] is 96.8% (inactive). Moreover, in assay [2], the Her2 level was 77% (inactive). In assay [6] (H69AR cells + 2 uM doxorubicin), the differential viability (reversal) is 4.38% (inactive). For the same compound, the inhibition in assay [7] is -9.18% (inactive); in assay [8] it was 2.06% (inactive); in assay [13] it was 1.77% (inactive). For the same compound, the growth inhibition in assay [9] was 3.12% (inactive); in assay [10], 19.3% (inactive). In assay [11], the viability increase was -5.42% (inactive). Also, the RAM network inhibition in [14] was 3.89% (inactive).
